Most compounds without a hit are left out; they make up all but 19% or so of the library.
TDP1 cell CPT = growth inhibition of DT40 Tdp1-/-;hTDP1 cells with camptothecin (screen for TDP1 inhibitors). chicken DT40 Tdp1-/-;hTDP1 cells + 20 nM CPT, ATP luminescence, 48 h. Potency, µM (titrated, usually from 46.2 µM), usual class: inhibitors. hit rate 12% among 420,000. AID 686979; also: nearly all actives have a fitted effect of over 55% in size
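Chicken DT40 Tdp1-/- cells complemented with human TDP1, 400 cells/well, exposed to compounds plus 20 nM camptothecin for at least 48 h at 37 C; viability read as ATP content by CellTiter-Glo luminescence.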
BCR signal inh = blocks chronic active B-cell receptor signaling | ABC-DLBCL IkBa-CBG/CBR reporter, luminescence ratio, 4 h | hit rate 0.05% among 340,000 | Potency, µM (top dose mostly 46.1 µM), actives largely listed as inhibitors | AID 493014; active = well fitted inhibition curve with a large enough effect in the signal ratio, with a control signal flat, not every such curve was filed as active; inconclusive = small, poorly fitted or top-dose-only effect, or effect the other way, or a change in a side signal; the % refers to the signal ratio
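Concentration-response series (up to 46 uM) were applied to TMD8 dual-reporter cells for 4 h at 37C with doxycycline. Green/red ratio, after filter-overlap correction, defined %Activity; red signal alone was normalised to basal cells and zero luminescence.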
IL-1B inflam inh = inflammasome signaling inhibition, IL-1 beta readout; THP-1 LPS/ATP IL-1B secretion, AlphaLISA, 16 h; stronger effect = lower value; hit rate 4.7% among 360,000; activity change, % at 57.5 µM; in the data active = activity change below about -50%; inconclusive = mostly about -30% to -49%
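Secreted IL-1B measured by AlphaLISA bead assay after 16 h compound exposure of THP-1 cells; compounds (final up to 57.5 uM) added 1 h before LPS (250 ng/mL) and ATP (1.25 mM) stimulation; lower signal means less secretion.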
SW480 rerep = DNA re-replication induction in SW480 cells; SW480 DNA re-replication, Hoechst DNA content imaging, 48 h; Potency, µM (top dose mostly 46.1 µM), actives largely listed as activators; hit rate 1.8% among 340,000; also: nearly all actives have a fitted effect of over 55% in size
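Hoechst fluorescence of nuclei (405 nm excitation, 500-530 nm emission) measured by plate-scanning imager after 48 hr compound exposure at 37 C; re-replication scored as increased number of nuclei with elevated intensity.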
DT40 TDP1 no CPT = qHTS for Inhibitors of human tyrosyl-DNA phosphodiesterase 1 (TDP1): qHTS in cells in absence of CPT; DT40 Tdp1-/- hTDP1 cells, no CPT, ATP luminescence, 48 h; Potency, µM (titrated, usually from 46.2 µM), most hits filed as inhibitors; hit rate 15% among 420,000; AID 686978, 2013; also: nearly all actives have a fitted effect of over 55% in size
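Readout: luminescence from CellTiter-Glo after 30 min in the dark at RT. Cells: DT40 Tdp1-/- with stable hTDP1, 400/well. Exposure: compounds alone, ≥48 hr, 37 °C.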
MCF10A rereplic = inducers of DNA re-replication in MCF 10A breast cells; MCF 10A DNA re-replication, Hoechst nuclear intensity, 48 h; Potency, µM (series often up to 46.1 µM), most hits filed as activators; hit rate 2.9% among 350,000; also: nearly all actives have a fitted effect of over 50% in size
Hits are given with their value; 0 = inactive; ? = inconclusive; - = not tested or not shown; ! = repeats disagree; [ ] = dose if it differs, or a comment. Unless noted, calls follow the shape of the dose curve; as a rule, active = well fitted curve in the direction sought with a large enough effect; inconclusive = small, poorly fitted or top-dose-only effect, or another doubt; inactive = no such curve, though single readings can be large; an effect the other way counts as inactive or inconclusive.

SMILES	TDP1 cell CPT	BCR signal inh	IL-1B inflam inh	SW480 rerep	DT40 TDP1 no CPT	MCF10A rereplic
O=c1c2c([nH]n1-c1ccccc1)C[C@@H](C1CCCCC1)O[C@H]2c1ccc(F)cc1	0	-	0	-	0	-
NNC(=O)c1c[nH]c2ccc(OCc3ccccc3)cc12	0	-	0	0	0	0
Cc1ccc2ccc3ccc(C)nc3c2n1	0.0164µM	?	0	?	0.146µM	?
CCOC(=O)CCCc1ccc(/C(C)=N/NC(=S)NC)cc1	?	0	0	0	?	0
COC(=O)c1ccc2c(c1)N(Cc1cc(C)ccc1C)C(=O)c1ccccc1S2(=O)=O	?	0	-	-	?	-
COCC1CCCN(C(=O)c2cc(COc3ccc4ncccc4c3)on2)C1 (centres undefined)	7.3µM	?	0	0	5.8µM	0
CCOC(=O)[C@]12CCC=C1N(Cc1ccccc1)C(=O)[C@H](CC(=O)NCC13CC4CC(CC(C4)C1)C3)C2	?	-	0	-	?	-
S=c1[nH]c(-c2ccccc2)cn1/N=C/c1ccc(Br)cc1	3.66µM	0	0	0	4.61µM	0
O=S1(=O)CCOC[C@H](c2ccccc2)N1Cc1cccc(F)c1	?	0	0	0	12.6µM!	0
O=C(CC(c1ccc(F)cc1)c1ccco1)Nc1nccs1 (centres undefined)	0	0	0	0	?	0
Cc1cccc(-n2c(SCc3ccc([N+](=O)[O-])cc3)nnc2-c2c[nH]c3ccccc23)c1	?	0	0	0	?	0
COc1ccc(C(=O)NC(C(=O)OCC(=O)Nc2sccc2C(N)=O)C(C)C)cc1 (centres undefined)	?	0	0	0	23.1µM	?
Cc1cc(C)n(C(C)CNC(=O)c2ccc3c(c2)OCO3)n1 (centres undefined)	0	0	0	0	0	0
COc1cccc(CNC(=O)[C@@H](C)N2C(=O)N3CCc4c([nH]c5ccc(OC)cc45)C3(C)C2=O)c1 (some centres undefined)	15µM	?	0	0	16µM	?
COc1ccc2[nH]c3c(c2c1)CCN1C(=O)N([C@@H](C)C(=O)NCc2ccc(C)cc2)C(=O)[C@]31C	0	0	0	0	?	0
N#Cc1cc2cc3c(cc2nc1N1CCCCC1)OCCO3	?	0	0	?	?	?
O=C(OC1CO[C@H]2O[C@@H]1[C@H](OC(=O)c1ccccc1)[C@H]2OC(=O)c1ccccc1)c1ccccc1 (some centres undefined)	0	-	0	0	0	0
Cc1ccc(-c2nn(-c3ccccc3)cc2/C=N/NC(=O)c2ccncc2)o1	?	?	0	?	23µM	?
O=c1c(-c2ccc(F)cc2)nc2cnc(N3CCOCC3)nc2n1Cc1ccc(F)cc1	0	-	-	-	0	-
CCNc1sc(C(=O)c2cccs2)c(N)c1-c1nc2ccccc2s1	?	?	0	0.82µM	?	?
O=C(N/N=C/c1ccc(-c2ccccc2Cl)o1)c1ccccc1	14.6µM	?	0	?	18.4µM	29.1µM
COc1ccc(NS(=O)(=O)c2cc3c(cc2C)N(C)CCO3)cc1	?	0	0	0	?	0
COc1ccc2cc(CN(C(=O)Nc3ccccc3)C3CCCC3)c(=O)[nH]c2c1	?	?	0	0	0	0
O=C(Nc1ccccc1C(=O)O)c1cc(S(=O)(=O)N2CCCCC2)c(Cl)cc1Cl	23µM	?	0	0	12µM	0
O=C(NC1CCS(=O)(=O)C1)c1cccc(Cl)c1 (centres undefined)	0	?	0	0	0	0
SMILES	TDP1 cell CPT	BCR signal inh	IL-1B inflam inh	SW480 rerep	DT40 TDP1 no CPT	MCF10A rereplic
Cc1cccc2sc(N(CCCN(C)C)C(=O)c3ccc(S(=O)(=O)N4CCc5ccccc5C4)cc3)nc12	4.1µM	0	?	?	6.5µM	?
Cc1cc(C)n2c(NC3CCCC3)c(-c3cccnc3)nc2n1	0	-	0	-	0	-
CC(=O)c1cccc(NC(=S)NC(=O)c2cncc(Br)c2)c1	13µM	0	0	0	?	0
O=CN1CCCN(Cc2nc(Cc3ccccc3F)no2)CC1	0	?	0	0	0	0
COc1ccc(C(=O)N/N=C/c2cccc3cccnc23)cc1	4.1µM	?	0	?	4.6µM	?
O=c1nc(Nc2cccc(Cl)c2)oc2cc(Cl)oc(=O)c12	0	?	0	0	0	16µM
Cc1ccc(C(=O)CNc2ccc(C)c(Cl)c2)cc1	?	0	0	0	0	0
Cc1cn([C@H]2C[C@H](O)[C@@H](CCC(=O)NCCc3ccc4ccccc4c3)O2)c(=O)[nH]c1=O	0	-	0	-	0	-
Nc1nc(N)c(C=Nc2ccc(Br)cc2)c(Nc2ccc(Br)cc2)n1	15µM	?	?	0	13µM	?
CCOc1ccc(NS(=O)(=O)c2ccc(-c3coc(C)n3)cc2)cc1	?	0	0	0	?	0
S=C(Nc1ccccc1)Nc1ccc2cn[nH]c2c1	0	?	?	?	0	0
CCCOc1ccc(C2CC(=O)Nc3c2c(C)nn3-c2nncc(-c3cccc(OC)c3)n2)cc1OC (centres undefined)	0	-	-	-	0	-
CC(C)(C)c1ccc(S(=O)(=O)NC(=O)C2(C)CCN2C(=O)C2CC2)cc1 (centres undefined)	0	-	0	-	0	-
Cc1cc(C)c(S(=O)(=O)N2CCN(C(=O)CCn3nc(C)c(C)c3C)CC2)c(C)c1	0	0	-84	0	15µM	0
COc1cccc(NC(=O)Cn2c(=O)n(-c3ccc(CC(=O)NCC4CCCO4)cc3)c(=O)c3ccccc32)c1 (centres undefined)	0	-	-	-	?	-
Cc1cc(-c2ccccc2)nc(N/N=C/c2ccco2)n1	29µM	?	0	0	?	0
CCC(C)(C)C1CCC(=NNC(=S)Nc2ccccc2)CC1 (centres undefined)	?	?	0	0	15µM	0
CC(C)c1nnc(NC(=O)CCS(=O)(=O)Cc2ccccc2)s1	0	0	0	0	0	0
Cc1cc(C(=O)CN2C(=O)NC3(CCCCC3C)C2=O)c(C)n1Cc1cccs1 (centres undefined)	0	0	0	0	?	0
Cc1c(Br)c([N+](=O)[O-])nn1C(C)C(=O)N1CCc2ccccc2C1 (centres undefined)	0	?	0	0	0	0
CC(COc1ccc(/C=C/c2ccccc2)cc1)[N+](C)(C)C (centres undefined)	4.1µM	?	0	0	3.3µM	?
CCOC(=O)N1CCC(Nc2ncnc3c2cnn3-c2ccc(C)cc2C)CC1	10.3µM	?	0	0	8.2µM	0
COc1ccc2cnn(CCOc3cc(C)ccc3C(C)C)c(=O)c2c1OC	16µM	0	0	?	16µM	?
Cc1ccc(Nc2ccc(N3CCN(C(=O)c4cccc([N+](=O)[O-])c4)CC3)nn2)cc1	?	0	-	-	16µM	-
C=C(C)CN=C1NN=C(c2cc(C)n(-c3ccc(C)cc3)c2C)CS1	15µM	0	0	?	12µM	?
COc1ccccc1NC(=O)CCN1C(=O)/C(=C\c2cc(OC)c(OC)c(OC)c2)SC1=S	0	?	0	0	?	0
Cc1ccc(Cl)cc1N1CCN(C(=O)Cc2csc(Nc3nc(=S)[nH]c4ccccc34)n2)CC1	13µM	0	0	0	15µM	?
